33 compounds from PubChem BioAssay (NCATS) can be followed below.

Assay [1] deals with Glutathione peroxidase 1 (Homo sapiens) (UniProt P07203). Description: Primary qHTS Assay for Inhibitors of Recombinant Selenoprotein Glutathione Peroxidase 1 (GPX1) (AID 1845191). Also: nearly all actives have a fitted effect of over 65% in size. Also: potency is read from the fitted curve at half-maximal effect. Put shortly: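 10 nM GPX1 + cpd, 30 min RT; start w/ 1 mM GSH, 0.5 mM cumene hydroperoxide, 0.5 mM NADPH, 100 nM GR, 0.01% BSA; buffer 50 mM Tris-HCl pH 7.5, 2 mM EDTA, 150 mM NaCl; Fl 340/450, 0 & 15 min.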
Chain of Glutathione peroxidase 1 (Homo sapiens) (P07203 whole entry, looked up): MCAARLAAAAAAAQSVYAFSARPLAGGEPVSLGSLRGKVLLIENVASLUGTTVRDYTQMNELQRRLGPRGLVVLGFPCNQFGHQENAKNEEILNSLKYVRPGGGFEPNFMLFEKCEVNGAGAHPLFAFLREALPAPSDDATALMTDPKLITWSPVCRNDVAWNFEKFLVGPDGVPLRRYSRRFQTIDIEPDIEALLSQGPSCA

Assay [2] deals with Phospholipid hydroperoxide glutathione peroxidase GPX4 (Homo sapiens) (UniProt P36969). Description: Primary qHTS Assay for Inhibitors of Recombinant Selenoprotein Glutathione Peroxidase 4 (GPX4) (AID 1845192). Also: nearly all actives have a fitted effect of over 65% in size. Also: potency is read from the fitted curve at half-maximal effect. In short, it runs like this: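 NADPH consumption, followed by fluorescence at 340/450 nm between 0 and 15 min, reports GPX4 activity via coupled glutathione reductase (100 nM). Enzyme 200 nM was pre-exposed to compound 30 min; 0.5 mM cumene hydroperoxide and 1 mM GSH served as substrates.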
Chain of Phospholipid hydroperoxide glutathione peroxidase GPX4 (Homo sapiens) (P36969 whole entry, looked up): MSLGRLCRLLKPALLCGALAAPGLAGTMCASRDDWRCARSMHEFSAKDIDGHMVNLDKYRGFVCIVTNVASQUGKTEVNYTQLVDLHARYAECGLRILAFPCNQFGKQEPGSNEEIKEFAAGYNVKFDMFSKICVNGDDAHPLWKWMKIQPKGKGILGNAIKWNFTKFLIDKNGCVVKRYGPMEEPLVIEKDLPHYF

Assay [3] addresses Luciferin 4-monooxygenase (Photinus pyralis) (UniProt P08659). Description: Primary firefly luciferase (FLuc) qHTS assay for identification of artifact compounds. (AID 1845220). Also: nearly all actives have a fitted effect of over 60% in size. The conditions noted are these: outcome: dose series up to 54.1 µM. Put shortly: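 Cell-free, 1536-well qHTS. Buffer pH 7.6 with 0.01% Tween-20 and 0.05% BSA; 10 uM D-luciferin, 10 uM ATP; 10 nM P. pyralis luciferase; luminescence after 5 min.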

Assay [4] can be described thus: Primary fluorescence-based thiol-reactive (MSTI) qHTS assay for identification of artifact compounds. (AID 1845221). Also: nearly all actives have a fitted effect of over 65% in size. Also: potency is read from the fitted curve at half-maximal effect. In short, it runs like this: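 Thiol-reactive compounds detected by quenching of 4 uM MSTI fluorescence (525/598 nm) after 1 h room-temperature dark incubation in PBS pH 7.4, 2% DMSO. qHTS titration; percent inhibition Hill-fitted against Acetyl-MSTI/MSTI controls.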

In assay [5] the test system is Nanoluciferase (engineered Oplophorus gracilirostris luciferase). Description: Primary Nanoluciferase (NLuc) qHTS assay for identification of artifact compounds. (AID 1845222). Also: series mostly up to about 54 µM. In short, it runs like this: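 Compounds are pinned into diluted (1:55) conditioned medium of NLuc-expressing S16 cells and held 15 min at room temperature protected from light. Nano-Glo substrate follows, and luminescence is read 5 min later.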

Assay [6] in a line: Primary redox qHTS assay for identification of artifact compounds. (AID 1845223). In short, it runs like this: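 Amplex Red (25 uM) and HRP (250 mU/mL) in HBSS, with compounds for 15 min, then 250 uM DTT for 30 min, room temperature, dark. Fluorescence 525/598 nm read; normalized to DMSO and 10 uM DA3003; Hill fit.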

Values joined by “and” are separate entries in the source; they are usually repeats but may differ in a detail not shown here. Identical values can stand only once. Inconclusive results are not listed. Some structures have more than one record in an assay (separate samples or runs), and their calls can disagree. Active and inactive are the calls of the source. Calls follow the shape of the dose curve; as a rule, active = well fitted curve in the direction sought with a large enough effect; inconclusive = small, poorly fitted or top-dose-only effect, or another doubt; inactive = no such curve, though single readings can be large; an effect the other way counts as inactive or inconclusive.

For `CC(=O)OCC(=O)NCCCOc1cccc(CN2CCCCC2)c1`, the Potency entry in assay [1] and in assay [2] was “inactive” in each case.
Regarding `CCCCOc1cc(C(=O)NCCN(CC)CC)c2ccccc2n1`, the Potency result in assay [1] and in assay [2] was “inactive” in each case.
In the case of `CCCCCCc1ccc(O)cc1O`, the Potency result in assay [1] and in assay [2] was “inactive” throughout.
Turning to `CCOC(=O)n1ccn(C)c1=S`, the Potency result in assay [1] and in assay [2] was “inactive” throughout.
Regarding `Cc1onc(-c2c(Cl)cccc2Cl)c1C(=O)N[C@@H]1C(=O)N2[C@@H]1SC(C)(C)[C@@H]2C(=O)O`, the Potency result in assay [1], in assay [2], in assay [4] and in assay [5] was “inactive” in each case. Also, the call in assay [3] was inactive.
In the case of `CN(C)CCCOc1nn(Cc2ccccc2)c2ccccc12`, the Potency result in assay [1], in assay [2], in assay [4] and in assay [5] was “inactive” in each case. Further, the call in assay [3] and in assay [6] was inactive.
With `CC(C)n1nc(-c2cc3cc(O)ccc3[nH]2)c2c(N)ncnc21`, the Potency result in assay [1], in assay [2] and in assay [5] was “inactive” throughout. In addition, in assay [3], the result was inactive. The Potency in assay [4] was 10.6 µM (active).
Turning to `C[C@H]1[C@H](NC(=O)/C(=N/OC(C)(C)C(=O)O)c2csc(N)n2)C(=O)N1S(=O)(=O)O` (stereo in doubt), the Potency entry in assay [1] and in assay [2] was “inactive” each time.
For `O=C1c2ccccc2C(=O)C1c1ccccc1`, the Potency result in assay [1] and in assay [2] was “inactive” each time.
On to `CN1CCCC(CC2c3ccccc3Sc3ccccc32)C1` (stereo unspecified), for which the Potency entry in assay [1] and in assay [2] was “inactive” throughout.
For `CC(=O)Oc1ccc(C(c2ccc(OC(C)=O)cc2)c2ccccn2)cc1`, the Potency entry in assay [1] and in assay [2] was “inactive” each time.
In the case of `C=C(CC)C(=O)c1ccc(OCC(=O)O)c(Cl)c1Cl`, the Potency result in assay [1] and in assay [2] was “inactive” each time.
With `O=C(OCCOCCO)c1ccccc1Nc1cccc(C(F)(F)F)c1`, the Potency entry in assay [1], in assay [2], in assay [4] and in assay [5] was “inactive” throughout. Moreover, the compound was called inactive in assay [3] and in assay [6].
As to `CCCCCCCCCCCCCCCCOP(=O)([O-])OCC[N+](C)(C)C`, the Potency result in assay [1] and in assay [2] was “inactive” throughout.
With `O=C1OC(c2ccc(O)cc2)(c2ccc(O)cc2)c2ccccc21`, the Potency result in assay [1] and in assay [2] was “inactive” each time.
In the case of `COc1c(C)c2c(c(O)c1C/C=C(\C)CCC(=O)O)C(=O)OC2`, the Potency entry in assay [1] and in assay [2] was “inactive” each time.
For `Cc1c(C(C)C)c(=O)n(-c2ccccc2)n1C`, the Potency entry in assay [1] and in assay [2] was “inactive” throughout.
On to `C[C@]12CC[C@@H]3c4ccc(O)cc4CC[C@H]3[C@@H]1C[C@@H](O)[C@@H]2O`, for which the Potency entry in assay [1] and in assay [2] was “inactive” throughout.
Turning to `OC[C@H]1O[C@@H](n2cnc3c(=S)nc[nH]c32)[C@H](O)[C@@H]1O`, the Potency entry in assay [1] and in assay [2] was “inactive” throughout.
As for `COc1cc(NS(C)(=O)=O)ccc1Nc1c2ccccc2nc2ccccc12`, the Potency result was “inactive and 25.5 µM (active)” in assay [1]; “inactive and 22.4 µM (active)” in assay [2].
Regarding `OCc1ccccc1O`, the Potency result in assay [1] and in assay [2] was “inactive” each time.
For the compound `CC(=O)OCC(=O)[C@@]1(O)[C@H](C)C[C@H]2[C@@H]3CCC4=CC(=O)C=C[C@]4(C)[C@@]3(F)[C@@H](O)C[C@@]21C`, the Potency entry in assay [1], in assay [2], in assay [4] and in assay [5] was “inactive” throughout. Further, the outcome in assay [3] was inactive.
On to `CN1[C@@H]2CC[C@H]1CC(OC(=O)c1c[nH]c3ccccc13)C2` (stereo partly specified), for which the Potency entry in assay [1], in assay [2], in assay [4] and in assay [5] was “inactive” throughout. Also, the call in assay [3] and in assay [6] was inactive.
As to `c1ccc(CNCCNCc2ccccc2)cc1`, the Potency result in assay [1] and in assay [2] was “inactive” each time.
Regarding `N[C@H](CO)C(=O)O`, the Potency result in assay [1] and in assay [2] was “inactive” each time.
As for `C[C@]12C=CC(=O)C=C1[C@@H](F)C[C@@H]1[C@@H]2[C@@H](O)C[C@@]2(C)[C@H]1CC[C@]2(O)C(=O)CO`, the Potency entry in assay [1] and in assay [2] was “inactive” in each case.
`Cc1cc(O)c(C(C)C)cc1Cl`: the Potency result in assay [1] and in assay [2] was “inactive” each time.
As for `CN(C(=O)CN(CCO)CC(=O)N(C)C(C)(C)Cc1ccccc1)C(C)(C)Cc1ccccc1`, the Potency entry in assay [1] and in assay [2] was “inactive” each time.
In the case of `Cc1nc2n(c(=O)c1CCN1CCC(c3noc4cc(F)ccc34)CC1)CCC[C@H]2O`, the Potency entry in assay [1], in assay [2], in assay [4] and in assay [5] was “inactive” in each case. Also, the compound was classed as inactive in assay [3] and in assay [6].
As to `N[C@H](Cc1c[nH]c2ccccc12)C(=O)O`, the Potency entry in assay [1] and in assay [2] was “inactive” in each case.
As to `CCCC(=O)Nc1ccc(OCC(O)CNC(C)C)c(C(C)=O)c1` (stereo unspecified), the Potency result in assay [1] and in assay [2] was “inactive” each time.
As to `CCCOC(C(=O)OC1CCN(C)CC1)(c1ccccc1)c1ccccc1`, the Potency result in assay [1] and in assay [2] was “inactive” in each case.
With `C[C@]12C=CC(=O)C=C1CC[C@@H]1[C@@H]2[C@@H](O)C[C@@]2(C)[C@H]1CC[C@]2(O)C(=O)CO`, the Potency result in assay [1] and in assay [2] was “inactive” in each case.
